{"source": "PubChem BioAssay", "key": {"[1]": {"tested_on": "Human papillomavirus type 1a protein E7 (residues 44-93)", "assay": "small molecules binding HPV E7 44-93 – biochemical, small-molecule microarray, residues 44-93, 635 nm fluorescence, primary screen (AID 1108);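 note: E7 fragment applied at 1 µg/mL in TBST for 1 h at 4 C; score combines spot fluorescence with its signal to noise ratio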", "settings": "fluorescence 635 nm, higher = more signal"}, "[2]": {"assay": "hepatitis C replication reporter changes, two-sided – Huh7 cells, luciferase reporter, HCV replication inhibitor project, primary screen (AID 1109);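 note: huh7 hepatoma cells harbouring a luciferase neomycin HCV replicon reporter; luciferase luminescence as measure of HCV replicon replication; test concentration not given here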", "settings": "Huh7 HCV replicon luciferase reporter, 48 h; higher = more signal"}, "[3]": {"biological_target": "Left-right determination factor 2 (Homo sapiens) (UniProt O00292)", "sequence (O00292 whole entry, looked up)": "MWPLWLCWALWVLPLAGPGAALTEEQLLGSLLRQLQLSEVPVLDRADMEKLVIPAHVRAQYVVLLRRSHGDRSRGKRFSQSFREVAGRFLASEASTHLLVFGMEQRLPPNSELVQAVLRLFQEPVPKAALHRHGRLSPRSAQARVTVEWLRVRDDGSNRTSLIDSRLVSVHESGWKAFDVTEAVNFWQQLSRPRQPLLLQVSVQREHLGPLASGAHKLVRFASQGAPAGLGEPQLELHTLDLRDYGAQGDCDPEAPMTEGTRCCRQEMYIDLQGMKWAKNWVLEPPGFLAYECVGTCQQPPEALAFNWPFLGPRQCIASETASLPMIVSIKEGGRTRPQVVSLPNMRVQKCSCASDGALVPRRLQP", "assay": "small molecules binding LEFTY2 protein – biochemical, small-molecule microarray, 635 nm fluorescence scan, primary screen (AID 1110)", "settings": "higher = more signal"}, "[4]": {"biological_target": "Calmodulin-1 (Homo sapiens) (UniProt P0DP23)", "assay": "small molecules binding calmodulin-1 with EGTA – biochemical, small-molecule microarray, Cy5-labelled CALM1, profiling panel (AID 1111);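 note: labelled calmodulin applied in Tris saline Tween buffer holding calcium plus EGTA and DTT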", "settings": "Cy5-CALM1 binding fluorescence, higher = more signal"}, "[5]": {"biological_target": "Calmodulin-1 (Homo sapiens) (UniProt P0DP23)", "assay": "small molecules binding Ca-loaded calmodulin-1 – biochemical, small-molecule microarray, Cy5-labelled CALM1, plus calcium, artefact control for SMM control-protein annotation, profiling panel (AID 1112);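 note: score merges spot fluorescence with signal to noise from triplicate slides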", "settings": "Cy5-CALM1 binding fluorescence, higher = more signal"}, "[6]": {"assay": "probe aWnt5a binding to arrayed compounds – biochemical, biotinylated probe, 635/667 nm fluorescence, primary screen (AID 1113);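 note: score merges 667 nm fluorescence intensity with signal-to-noise per printed feature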", "settings": "small-molecule microarray, higher = more signal"}, "[7]": {"assay": "probe aShh binding to arrayed compounds – biochemical, biotinylated probe, 635/667 nm fluorescence, primary screen (AID 1114);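 note: probe is biotin-labelled aShh protein from a stem cell growth factor screen; measures binding of labelled protein to compounds printed on the slide; score merges feature fluorescence at 667 nm with signal-to-noise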", "settings": "small-molecule microarray, higher = more signal"}, "[8]": {"assay": "probe aNog binding to arrayed compounds – biochemical, biotinylated probe, 635/667 nm fluorescence, primary screen (AID 1115);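 note: probe is biotinylated aNog protein used at 0.15 µg/mL for 1 h at 4 C; z-score combines 667 nm fluorescence of each spot with its signal to noise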", "settings": "small-molecule microarray, higher = more signal"}, "[9]": {"biological_target": "Torsin-1A-interacting protein 1 (Homo sapiens) (UniProt Q5JTV8)", "sequence (Q5JTV8 whole entry, looked up)": "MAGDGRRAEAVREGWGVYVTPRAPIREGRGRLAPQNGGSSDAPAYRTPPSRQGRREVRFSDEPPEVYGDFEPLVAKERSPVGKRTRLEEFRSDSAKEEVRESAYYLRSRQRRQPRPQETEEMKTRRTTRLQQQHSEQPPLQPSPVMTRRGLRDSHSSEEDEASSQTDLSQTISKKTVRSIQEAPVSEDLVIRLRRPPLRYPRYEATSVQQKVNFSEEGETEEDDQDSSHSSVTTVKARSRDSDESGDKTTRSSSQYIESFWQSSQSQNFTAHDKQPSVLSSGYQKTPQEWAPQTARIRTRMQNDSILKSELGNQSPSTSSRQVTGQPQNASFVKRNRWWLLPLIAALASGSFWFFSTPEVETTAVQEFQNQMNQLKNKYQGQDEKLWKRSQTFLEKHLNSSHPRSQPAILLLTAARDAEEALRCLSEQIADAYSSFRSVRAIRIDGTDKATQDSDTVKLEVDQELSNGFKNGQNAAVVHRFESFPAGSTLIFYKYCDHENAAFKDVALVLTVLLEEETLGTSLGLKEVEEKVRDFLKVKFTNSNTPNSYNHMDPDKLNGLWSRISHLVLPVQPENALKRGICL", "assay": "compound microarray binding of lysate hLAP1 – cell lysate, small-molecule microarray, COS7 lysate, 635/667 nm fluorescence, primary screen (AID 1116)", "settings": "635 nm fluorescence, higher = more signal"}, "[10]": {"biological_target": "Alpha-bungarotoxin (Bungarus multicinctus) (UniProt P60615)", "sequence (P60615 whole entry, looked up)": "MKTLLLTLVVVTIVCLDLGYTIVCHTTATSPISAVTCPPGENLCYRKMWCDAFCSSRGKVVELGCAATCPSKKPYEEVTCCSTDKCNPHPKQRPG", "assay": "compounds binding labelled alpha-BTX control protein – biochemical, small-molecule microarray, Alexa647 label, 635/667 nm fluorescence, artefact control for SMM control protein annotation, profiling panel (AID 1117)", "settings": "alpha-BTX-A647 binding fluorescence, higher = more signal"}, "Albumin (Bos taurus)": {"biological_target": "Albumin (Bos taurus) (UniProt P02769)", "sequence (P02769 whole entry, looked up)": "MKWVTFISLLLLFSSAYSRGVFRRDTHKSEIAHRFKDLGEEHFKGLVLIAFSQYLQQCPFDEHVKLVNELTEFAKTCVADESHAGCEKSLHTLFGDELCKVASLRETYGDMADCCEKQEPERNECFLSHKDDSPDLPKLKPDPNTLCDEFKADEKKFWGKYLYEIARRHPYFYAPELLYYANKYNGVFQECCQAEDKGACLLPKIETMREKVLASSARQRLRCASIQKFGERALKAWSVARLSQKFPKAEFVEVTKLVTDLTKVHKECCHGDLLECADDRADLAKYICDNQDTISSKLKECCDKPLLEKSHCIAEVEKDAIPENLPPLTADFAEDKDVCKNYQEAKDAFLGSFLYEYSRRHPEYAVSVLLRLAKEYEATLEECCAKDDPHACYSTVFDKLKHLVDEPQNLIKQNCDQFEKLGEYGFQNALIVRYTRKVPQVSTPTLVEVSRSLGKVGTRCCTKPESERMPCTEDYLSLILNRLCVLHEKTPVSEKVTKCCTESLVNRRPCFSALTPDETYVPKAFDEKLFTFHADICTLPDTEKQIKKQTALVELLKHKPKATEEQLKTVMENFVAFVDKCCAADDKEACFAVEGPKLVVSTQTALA", "assay": "compounds binding labelled BSA control protein – biochemical, small-molecule microarray, Alexa647 label, 635/667 nm fluorescence, artefact control for SMM control protein annotation, profiling panel (AID 1118);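 note: score merges 667 nm emission intensity and signal-to-noise per printed compound spot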", "settings": "BSA-A647 binding, fluorescence 635 nm, higher = more signal"}, "[11]": {"assay": "probe aXIP binding to arrayed compounds – biochemical, NeuroSMM set, 635/667 nm fluorescence, primary screen (AID 1119);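 note: probe is the protein aXip251-270 applied at 1 µg/mL to compound-printed slides; binding of probe to printed compounds measured as 667 nm fluorescence plus signal to noise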", "settings": "small-molecule microarray, higher = more signal, called active from +8 up or from −8 down"}, "[12]": {"assay": "probe aNOTCH3 binding on compound microarray – biochemical, small-molecule microarray, 635/667 nm fluorescence, primary screen (AID 1120);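 note: probe is a biotin-tagged antibody raised against NOTCH3 rather than NOTCH3 protein; score merges spot fluorescence near 667 nm with spot signal to noise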", "settings": "higher = more signal"}, "[13]": {"assay": "probe aNOTCH2 binding on compound microarray – biochemical, small-molecule microarray, 635/667 nm fluorescence, primary screen (AID 1121);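 note: score merges feature fluorescence read at 667 nm with its signal to noise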", "settings": "higher = more signal"}, "[14]": {"biological_target": "Carbonic anhydrase 2 (Homo sapiens) (UniProt P00918)", "assay": "compounds binding carbonic anhydrase 2 – biochemical, small-molecule microarray, Alexa647-labelled CAII, profiling panel (AID 1122)", "settings": "CAII-A647 binding fluorescence, higher = more signal"}, "[15]": {"assay": "COS7 lysate on small-molecule microarray, probe aHis, 635 nm (AID 1123);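 note: z-score combines 667nm fluorescence intensity with signal-to-noise per printed compound spot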", "settings": "COS7 cell lysate, fluorescence, higher = more signal"}, "[16]": {"assay": "probe aLAP1 signal on lysate-treated microarray – cell lysate, small-molecule microarray, COS7 lysate, primary screen (AID 1124);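 note: lysate comes from COS7 cells expressing LAP1 and is applied at 0.3 µg/mL; score merges spot fluorescence near 667 nm with signal-to-noise over triplicate slides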", "settings": "probe aLAP1, fluorescence, higher = more signal"}, "Sam68 (KHDRBS1)": {"tested_on": "Sam68 (KHDRBS1)", "assay": "compounds binding KHDRBS1 protein – biochemical, small-molecule microarray, 635 nm fluorescence, primary screen (AID 1125);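 note: score merges 667 nm channel intensity with signal to noise over triplicate slides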", "settings": "higher = more signal"}, "[17]": {"tested_on": "Chordin-like protein 2 (CHRDL2)", "assay": "compounds binding chordin-like 2 – biochemical, small-molecule microarray, 635 nm fluorescence, primary screen (AID 1126);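 note: printed compound slides probed with Chrdl2 protein at 4 µg/mL for 1 h at 4 C; score merges 667 nm emission intensity with signal to noise over three replicate slides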", "settings": "fluorescence 635 nm, higher = more signal"}, "[18]": {"biological_target": "Concanavalin-A (Canavalia ensiformis) (UniProt P02866)", "sequence (P02866 whole entry, looked up)": "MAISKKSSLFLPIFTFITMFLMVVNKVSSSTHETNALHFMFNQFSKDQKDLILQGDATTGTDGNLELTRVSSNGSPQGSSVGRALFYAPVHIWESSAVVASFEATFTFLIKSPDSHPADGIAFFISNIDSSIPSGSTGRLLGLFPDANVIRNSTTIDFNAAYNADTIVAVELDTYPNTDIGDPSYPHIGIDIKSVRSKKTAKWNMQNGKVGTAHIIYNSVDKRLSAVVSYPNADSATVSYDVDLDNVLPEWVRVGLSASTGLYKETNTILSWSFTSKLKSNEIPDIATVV", "assay": "compounds binding concanavalin A lectin – biochemical, small-molecule microarray, Alexa647 label, 635 nm, artefact control for SMM control protein annotation, primary screen (AID 1127);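 note: z combines 667 nm emission intensity with signal-to-noise across three replicate slides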", "settings": "ConA-A647 binding fluorescence, higher = more signal"}}, "note": "Calls of active or inactive are those of the source.", "data": [{"smiles": "OC[C@H]1O[C@H](C#Cc2ccccc2)C=C[C@@H]1O", "values": [{"measurement": "composite z-score", "setting": "[1]", "result": 0.0191}, {"measurement": "z-score", "setting": "[2]", "result": -0.125}, {"measurement": "composite z-score", "setting": "[3]", "result": 0.484}, {"measurement": "composite z-score", "setting": "[4]", "result": -0.12}, {"measurement": "composite z-score", "setting": "[5]", "result": -0.644}, {"measurement": "composite z-score", "setting": "[6]", "result": 0.0251}, {"measurement": "composite z-score", "setting": "[7]", "result": 0.0141}, {"measurement": "composite z-score", "setting": "[8]", "result": -0.0125}, {"measurement": "composite z-score", "setting": "[9]", "result": -0.0177}, {"measurement": "composite z-score", "setting": "[10]", "result": 0.42}, {"measurement": "composite z-score", "setting": "Albumin (Bos taurus)", "result": 0.475}, {"measurement": "composite Z-score", "setting": "[11]", "result": "0.131 (inactive)"}, {"measurement": "composite z-score", "setting": "[12]", "result": -0.0647}, {"measurement": "composite z-score", "setting": "[13]", "result": -0.101}, {"measurement": "composite z-score", "setting": "[14]", "result": -0.0795}, {"measurement": "composite z-score", "setting": "[15]", "result": 0.171}, {"measurement": "composite z-score", "setting": "[16]", "result": -0.647}, {"measurement": "composite z-score", "setting": "Sam68 (KHDRBS1)", "result": 0.0701}, {"measurement": "composite z-score", "setting": "[17]", "result": 0.622}, {"measurement": "composite z-score", "setting": "[18]", "result": 0.341}]}, {"smiles": "CC(C)CON=C1C[C@@H](O)[C@@H](O)[C@@H]2[C@@H]3C(=O)N(C(C)(C)C)C(=O)[C@@H]3CC[C@@H]12", "values": [{"measurement": "composite z-score", "setting": "[1]", "result": -0.219}, {"measurement": "z-score", "setting": "[2]", "result": -0.851}, {"measurement": "composite z-score", "setting": "[3]", "result": 1.1}, {"measurement": "composite z-score", "setting": "[4]", "result": -1.39}, {"measurement": "composite z-score", "setting": "[5]", "result": -2.27}, {"measurement": "composite z-score", "setting": "[6]", "result": -0.178}, {"measurement": "composite z-score", "setting": "[7]", "result": -0.229}, {"measurement": "composite z-score", "setting": "[8]", "result": -0.158}, {"measurement": "composite z-score", "setting": "[9]", "result": 0.0031}, {"measurement": "composite z-score", "setting": "[10]", "result": -0.718}, {"measurement": "composite z-score", "setting": "Albumin (Bos taurus)", "result": -0.708}, {"measurement": "composite Z-score", "setting": "[11]", "result": "0.11 (inactive)"}, {"measurement": "composite z-score", "setting": "[12]", "result": -0.157}, {"measurement": "composite z-score", "setting": "[13]", "result": -0.14}, {"measurement": "composite z-score", "setting": "[14]", "result": -0.488}, {"measurement": "composite z-score", "setting": "[15]", "result": -0.75}, {"measurement": "composite z-score", "setting": "[16]", "result": -0.0854}, {"measurement": "composite z-score", "setting": "Sam68 (KHDRBS1)", "result": 0.845}, {"measurement": "composite z-score", "setting": "[17]", "result": 1.5}, {"measurement": "composite z-score", "setting": "[18]", "result": -1.21}]}, {"smiles": "CC(=O)OC[C@H]1O[C@H](CC=NOC(C)CN2CCCc3nc(C)c(C)cc32)C=C[C@@H]1OC(C)=O", "note": "(stereo not given in full)", "values": [{"measurement": "composite z-score", "setting": "[1]", "result": 0.838}, {"measurement": "z-score", "setting": "[2]", "result": -0.475}, {"measurement": "composite z-score", "setting": "[3]", "result": 0.833}, {"measurement": "composite z-score", "setting": "[4]", "result": -0.651}, {"measurement": "composite z-score", "setting": "[5]", "result": -1.2}, {"measurement": "composite z-score", "setting": "[6]", "result": 0.027}, {"measurement": "composite z-score", "setting": "[7]", "result": 0.261}, {"measurement": "composite z-score", "setting": "[8]", "result": 0.134}, {"measurement": "composite z-score", "setting": "[9]", "result": 1}, {"measurement": "composite z-score", "setting": "[10]", "result": -0.0213}, {"measurement": "composite z-score", "setting": "Albumin (Bos taurus)", "result": -0.0846}, {"measurement": "composite Z-score", "setting": "[11]", "result": "1.01 (inactive)"}, {"measurement": "composite z-score", "setting": "[12]", "result": 0.0591}, {"measurement": "composite z-score", "setting": "[13]", "result": 0.0032}, {"measurement": "composite z-score", "setting": "[14]", "result": 0.0124}, {"measurement": "composite z-score", "setting": "[15]", "result": 0.0855}, {"measurement": "composite z-score", "setting": "[16]", "result": 0.53}, {"measurement": "composite z-score", "setting": "Sam68 (KHDRBS1)", "result": 1.2}, {"measurement": "composite z-score", "setting": "[17]", "result": 1.15}, {"measurement": "composite z-score", "setting": "[18]", "result": -0.152}]}]}
